Measurements published in PubChem BioAssay (Tox21).
Several values for one entry are separate records, joined by “and”; a condition that tells them apart may be missing. Identical values can stand only once. Results filed as inconclusive are left out. Entries that show only a call come without a potency. The source holds several records for some structures; these can differ, active in one and inactive in another. Activity calls are given as the source filed them. Calls come from the whole dose curve; as a rule, active = well fitted cell-killing curve with a large enough effect in the repeat runs; inconclusive = weak or mixed curves; inactive = no such curve, though single readings can be large or run the other way.

Test: qHTS assay for identifying genotoxic compounds that show differential cytotoxicity against isogenic chicken DT40 cell lines with known DNA damage response pathways - Rad54/Ku70 mutant cell line (AID 743015); note: nearly all actives have a fitted effect of over 60% in size
Details: DT40 Rad54/Ku70 mutant viability, CellTiter-Glo, 40 h; series mostly up to 66.8 µM
From the text: National Center for Advancing Translational Sciences [NCATS]
NIH Chemical Genomics Center [NCGC]
U.S. Environmental Protection Agency [EPA]
National Institutes of Environmental Health Sciences [NIEHS]
National Toxicology Program [NTP]
U.S. Food and Drug Administration [FDA]
DNA repair pathways play a critical role in cellular homeostasis by repairing DNA damage induced by endogenous processes and xenobiotics. Isogenic chicken DT40 cell lines deficient in different DNA repair pathways can be used to identify genotoxic compounds and aid in characterizing the nature of the DNA damage induced. Two DNA repair-deficient cell lines with disrupted genes, Rad54/Ku70 or Rev3, were used to screen the Tox21 10K compound library. Possible genotoxicity was based on the presence of a significant increase in cytotoxicity in one or more of the DNA repair-deficient cell lines compared to that observed in the parental DNA repair-proficient cell line. CellTiter Glo viability assay (Promega, Madison, WI) was used to measure cell viability in these cells after compound treatment. This assay includes the data from the Rad54/Ku70 mutant cell line.
Tox21 Assay Protocol Summary:
300 DT40 mutant cells in 5 uL/well were dispensed into white, solid-bottom 1536-well plates using a Multidrop Combi (ThermoFisher Scientific, Waltham, MA) dispenser. After the assay plates were incubated at 37 C/5% CO2 for approximately 0.5 hour, 23 nL of compounds dissolved in DMSO, positive controls or DMSO only was transferred into the assay plate by a pintool work station (Kalypsys, San Diego, CA). The assay plates were incubated at 37 C/5% CO2 for 40 hours. After 5 uL per well of CellTiter-Glo reagent was added into each well of the assay plates, the plates were incubated for 30 min at room temperature and the luminescence intensity of the plates was measured using a ViewLux (PerkinElmer, Shelton, CT) plate reader.
Potency is the fitted concentration of half-maximal effect.

| Compound | Potency |
| --- | --- |
| O=C(O)c1ccccc1O | inactive |
| O=P1(N(CCCl)CCCl)NCCCO1 (stereo not given) | inactive |
| CCn1cc[n+](C)c1C | inactive |
| CCCCCCCCCCCC(=O)O | 27.4 µM (active) |
| CCC[N+]1(C)CCCCC1 | inactive |
| COCC(=O)N(c1c(C)cccc1C)C(C)C(=O)OC (stereo not given) | inactive |
| O=C(O)COc1ccc(Cl)cc1Cl | inactive |
| C[N+](C)(C)Cc1ccccc1 | inactive |
| CCCCCCCCn1cc[n+](C)c1 | 607 nM (active) [middle of 4 runs] |
| CCOP(=S)(OCC)Oc1ccc2c(C)c(Cl)c(=O)oc2c1 | inactive and 17.2 µM (active) |
| CC(=O)[O][Hg][c]1ccccc1 | 237 nM (active) and 152 nM (active) and 86.3 nM (active) |
| COc1ccc(N)cc1 | 53.5 µM (active) and 60.6 µM (active) and inactive |
| C=CCOC(Cn1ccnc1)c1ccc(Cl)cc1Cl (stereo not given) | 21.1 µM (active) and 43.4 µM (active) and 13.7 µM (active) |
| CC(Cl)(Cl)C(=O)O | inactive |
| O=C(O)CC(O)(CC(=O)O)C(=O)O | inactive |
| C[C@]12CCC(=O)C=C1CC[C@@H]1[C@@H]2CC[C@]2(C)C(=O)CC[C@@H]12 | 26.6 µM (active) and 42.5 µM (active) and 27.3 µM (active) |
| CC(=O)O | inactive |
| O=S(=O)(O)O | inactive and 48.6 µM (active) |
| O=c1[nH]c(=O)n(Cl)c(=O)n1Cl | inactive |
| CCCC[N+]1(C)CCCC1 | inactive |

| Compound | Potency |
| --- | --- |
| CCCCCCCCCCCCCC[P+](CCCCCC)(CCCCCC)CCCCCC | 6.14 µM (active) and 6.16 µM (active) and inactive |
| Nc1ccc(Cl)cc1 | inactive |
| O=C(O)c1nc(Cl)ccc1Cl | inactive |
| Nc1ccccc1 | inactive |
| CC[N+](CC)(CC)CC | inactive |
| CC[N+]1(C)CCCC1 | inactive and 771 nM (active) |
| Oc1ccccc1-c1ccccc1 | inactive |
| CCCCCCCCCCCCOS(=O)(=O)O | inactive |
| O=C(O)CCl | inactive |
| CCCC[N+]1(C)CCCCC1 | inactive |
| Nc1ccc(-c2ccc(N)c(Cl)c2)cc1Cl | 61.4 µM (active) and 50.8 µM (active) and 54.5 µM (active) |
| CCCC[n+]1ccc(C)cc1 | inactive and 48.3 µM (active) and 60.8 µM (active) |
| CN(C)[C@@H]1C(=O)C(C(N)=O)=C(O)[C@@]2(O)C(=O)C3=C(O)c4c(O)cccc4[C@@](C)(O)[C@H]3[C@H](O)[C@@H]12 | inactive and 48.6 µM (active) |
| COP(=O)(OC)C(O)C(Cl)(Cl)Cl (stereo not given) | inactive |
| N#CS | inactive |
| CCNc1nc(Cl)nc(NCC)n1 | inactive |
| Cc1cc(Cl)ccc1OCC(=O)O | inactive |
| CCCCn1cc[n+](C)c1C | inactive |
| COc1ccccc1N | inactive |
| O=C(O)C(Cl)(Cl)Cl | inactive |
